Inconclusive results are not listed. Where a call stands in place of a potency, no number is given. Calls of active or inactive are those of the source. Calls follow the shape of the dose curve; as a rule, active = well fitted inhibition curve with a large enough effect in the repeat runs; inconclusive = weak or mixed curves; inactive = no such curve, though single readings can be large or run the other way.
Potency is read from the fitted curve at half-maximal effect.

The target in this test is Cytochrome P450 3A4 (Homo sapiens) (UniProt P08684). Nature of the test: Cytochrome P450 Family 3 Subfamily A Member 4 (CYP3A4) small molecule antagonists: luciferase reporter qHTS assay (AID 1671201). Also: nearly all actives have a fitted effect of over 50% in size. The settings on record: P450-Glo CYP3A4 enzyme, luciferin luminescence, 1 h; series mostly up to 115 µM. From the text: National Center for Advancing Translational Sciences [NCATS]
Sequence of Cytochrome P450 3A4 (Homo sapiens) (P08684 whole entry, looked up): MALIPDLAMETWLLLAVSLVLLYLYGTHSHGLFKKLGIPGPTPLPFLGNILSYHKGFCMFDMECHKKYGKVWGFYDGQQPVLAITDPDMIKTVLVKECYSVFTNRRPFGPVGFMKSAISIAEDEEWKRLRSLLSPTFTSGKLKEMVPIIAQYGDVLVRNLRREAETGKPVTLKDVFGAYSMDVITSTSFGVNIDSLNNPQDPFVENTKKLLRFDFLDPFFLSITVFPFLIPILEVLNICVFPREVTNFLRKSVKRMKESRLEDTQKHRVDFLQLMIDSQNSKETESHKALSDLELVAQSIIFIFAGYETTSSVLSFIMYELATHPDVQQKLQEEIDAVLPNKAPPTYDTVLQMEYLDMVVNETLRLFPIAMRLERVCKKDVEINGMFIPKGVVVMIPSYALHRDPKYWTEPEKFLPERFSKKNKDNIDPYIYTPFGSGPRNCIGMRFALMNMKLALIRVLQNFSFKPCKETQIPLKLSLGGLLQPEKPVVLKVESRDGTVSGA
U.S. Environmental Protection Agency [EPA]
National Institutes of Environmental Health Sciences [NIEHS]
National Toxicology Program [NTP]
U.S. Food and Drug Administration [FDA]
Cytochrome P450 (CYP) enzymes are membrane-bound hemeproteins that play a key role in metabolism of drugs and xenobiotics. Evaluation of the effect of chemicals on CYP isozymes is useful to minimize the adverse drug reactions and toxicities in drug development process. Tox21 chemicals were tested for their effect on CYP enzyme activities by using P450-Glo (TM) screening systems (Promega Corporation, Madison, WI). These systems provide a luminescent method containing proluciferin substrates and are converted to luciferin products by CYP isozymes. The luciferin products formed are detected with a luciferin detection reagent, and the amount of light produced is proportional to CYP activity. P450-Glo (TM) CYP3A4 screening system (Catalog. No. V9910) was used to detect the compounds that interfere in CYP3A4 activity. The positive control compound used for CYP3A4 assay is ketoconazole (Sigma-Aldrich, St. Louis, MO).
Tox21 Assay Protocol Summary:
Two ul of enzyme-substrate mix was dispensed into medium binding white/solid 1536-well plates (Greiner Bio-One North America Inc., Monroe, NC) using a BioRaptr Flying Reagent Dispenser (FRD, Beckman Coulter, Brea, CA). Compounds dissolved in DMSO and positive control (ketoconazole) were transferred to the assay plates at 23 nl using a Pintool station (Wako, San Diego, CA). The assay plates were incubated at room temperature for 10 min. Then 2 ul of NADPH regeneration solution was added to each well of the assay plates using an FRD and incubated at room temperature for 1 h. The reaction was stopped by adding 4 ul of detection reagent using an FRD and after 20 min incubation at room temperature the luminescence signal was measured using a ViewLux plate reader (Perkin Elmer, Shelton, CT). Data were expressed as relative luminescence units.
For orientation: Reporter assays use an easily measured gene product as a stand-in for the process of interest.
In the case of `CC(=O)Nc1ccc(OC(=O)c2ccccc2OC(C)=O)cc1`, the Potency result is “inactive”.

`COc1cc(/C=C/C(N)=O)cc(OC)c1OC`: the Potency entry is “inactive”.

With `C/C(=C1\CCOC(=O)S1)N(C=O)Cc1cnc(C)nc1N`, the Potency is 15.5 µM (active).

Regarding `OCC(O)CN1CCN(c2ccccc2)CC1` (stereo not given), the Potency entry is “inactive”.

With `O=Cc1cc2ccccc2o1`, the Potency entry is “inactive”.

`N[C@@H](CSCCCO)C(=O)O`: the activity change, negative = inhibition was 15.6% [at 23.6 µM] (inactive).

With `CN1C[C@@H]2C[C@H]1CN2c1cc2c(cc1F)c(=O)c(C(=O)O)cn2C1CC1`, the activity change, negative = inhibition was 4.83% [at 23.6 µM] (inactive).

Consider `CCCCCC/C=C/C(=O)OC`, for which the Potency result was “inactive”.

Regarding `Cc1ccc(C(=O)O)cc1[N+](=O)[O-]`, the Potency result is “inactive”.

In the case of `N#Cc1ccccc1O`, the Potency entry was “inactive”.

`CC(C)Nc1ccccc1`: the Potency result was “inactive”.

With `CCCCCc1cccc(=O)o1`, the Potency result is “inactive”.

Consider `CCCCCCCCCCCCCBr`, for which the Potency entry was “inactive”.

In the case of `C=C(C)[C@@H]1CC=C(C)C(=O)C1`, the Potency entry is “inactive”.

On to `CC(C)c1ccc(C=O)cc1`, for which the Potency result was “inactive”.

Turning to `CC1=C(O)C(=O)C(C)O1` (stereo not given), the Potency result was “inactive”.

Regarding `CCCCC1CCC(O)CC1` (stereo not given), the Potency entry is “inactive”.

As to `CCCCCCCCCOC(=O)CCCCC(=O)OCCCCCCC`, the Potency result was “inactive”.

As for `Cn1c(=O)c2[nH]c(Br)nc2n(C)c1=O`, the Potency result is “inactive”.

For `CCOc1cccc(N)c1`, the Potency is 2.23 µM (active).

Take `C=CC(=O)OCC1CCCO1` (stereo not given): the Potency result was “inactive”.

With `Cc1c(Cl)cccc1Cl`, the Potency entry is “inactive”.

As to `O=C(Cl)c1ccccc1[N+](=O)[O-]`, the Potency result was “inactive”.

As for `COc1ccc(CCO)cc1`, the Potency entry is “inactive”.

`CC(C)CCOC(=O)c1ccccc1`: the Potency entry is “inactive”.

As for `[O]=[Mo](=[O])=[O]`, the activity change, negative = inhibition is -5.3% [at 23.6 µM] (inactive).

With `CCCC(=O)OCCC(C)CCC=C(C)C` (stereo not given), the Potency is 4.48 µM (active).

For the compound `C=Cc1ccc(C(C)(C)C)cc1`, the Potency entry was “inactive”.

As for `O=C1CCCCO1`, the Potency result is “inactive”.

As for `C[C@@H](O)C(=O)O`, the Potency entry is “inactive”.

For `O=C(O)CSCC(=O)NC1CCSC1=O` (stereo not given), the Potency result was “inactive”.

As to `CCC(=O)Oc1ccc2c(c1)CC[C@@H]1[C@@H]2CC[C@@]2(C)[C@H]1C[C@@H](OC(=O)CC)[C@@H]2OC(=O)CC`, the Potency entry was “inactive”.

Regarding `O=C1OCCO1`, the Potency entry was “inactive”.

Take `C=C(C)c1cccc(C(C)(C)N=C=O)c1`: the Potency is 2.83 µM (active).

With `COCCc1ccccn1`, the Potency entry was “inactive”.

Consider `O=C(CCCCC(=O)Nc1c(I)cc(I)c(C(=O)O)c1I)Nc1c(I)cc(I)c(C(=O)O)c1I`, for which the Potency result was “inactive”.

In the case of `CC12CCC(C1)C(C)(C)C2O` (stereo not given), the Potency result was “inactive”.

In the case of `CC1CCc2c(N3CCC(O)CC3)c(F)cc3c(=O)c(C(=O)O)cn1c23` (stereo not given), the Potency result was “inactive”.

On to `Cc1cccc(Cl)c1`, for which the Potency result is “inactive”.

As for `OCCN1CCOCC1`, the Potency result is “inactive”.

The values above are taken from PubChem BioAssay (Tox21).
